# Reference: PubChem BioAssay (NCI)
# The panel holds about 79,000 compounds, 15% with a hit somewhere; the sample as a whole holds those more often. Calls of active or inactive are those of the source. Rule as the data show it: active = growth inhibition above about 70%; inactive = the rest.
# Assays:
# [1] = NCI Yeast Anticancer Drug Screen. Data for the rad50 strain (AID 155);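 also: 0% = growth of vehicle-only cultures of the same strain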; details: S. cerevisiae rad50 strain growth inhibition; at 50.0 µM; active compounds read high
# Procedure, shortened: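 Cells are treated with compound, grown, and their growth is then scored against vehicle-only cultures of the same repair-deficient yeast strain.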
# [2] = NCI Yeast Anticancer Drug Screen. Data for the mec2-1 strain (AID 157); details: S. cerevisiae mec2-1 strain, at 50.0 µM, active compounds read high
# Procedure, shortened: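 Test agents were screened against the mec2-1 yeast strain, with defined DNA repair or cell cycle alteration. Growth was scored as inhibition against vehicle-only controls.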
# [3] = NCI Yeast Anticancer Drug Screen. Data for the sgs1 mgt1 strain (AID 161);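 also: 0% = growth of cultures given vehicle only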; details: S. cerevisiae sgs1 mgt1 strain, at 50.0 µM, active compounds read high
# Procedure, shortened: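 Genetically altered yeast, compound exposure, growth inhibition relative to vehicle.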
# [4] = NCI Yeast Anticancer Drug Screen. Data for the cln2 rad14 strain (AID 165);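 also: 0% = growth equal to vehicle treated cultures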; details: S. cerevisiae cln2 rad14 strain, at 50.0 µM, active compounds read high
# Procedure, shortened: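 Growth of compound-exposed yeast (cln2 rad14 genotype) measured and expressed as inhibition relative to vehicle.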
# [5] = NCI Yeast Anticancer Drug Screen. Data for the bub3 strain (AID 167); details: S. cerevisiae bub3 mutant strain, at 50.0 µM, active compounds read high
# Procedure, shortened: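 Part of a panel of yeast mutants defective in DNA damage repair or cell cycle regulation. Each strain is grown with compound, and inhibition is calculated relative to solvent-treated cultures.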
# [6] = NCI Yeast Anticancer Drug Screen. Data for the mlh1 rad18 strain (AID 175); details: S. cerevisiae mlh1 rad18 strain growth inhibition; at 50.0 µM; active compounds read high
# Procedure, shortened: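 In this whole-cell yeast screen, a strain with altered DNA damage repair is challenged with compound, and its growth is measured against matched vehicle-treated controls.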
Structure (SMILES),growth inhibition [1],growth inhibition [2],growth inhibition [3],growth inhibition [4],growth inhibition [5],growth inhibition [6]
O=C(NC(=S)N1CC=CCC1)c1ccccc1,13.5% (inactive),16.7% (inactive),26.4% (inactive),-1.95% (inactive),45.5% (inactive),21.3% (inactive)
COC1(OC)C2(Cl)C(Cl)=C(Cl)C1(Cl)C1COCC12 (stereo not drawn),-48% (inactive),17.5% (inactive),-40.2% (inactive),12.8% (inactive),22.2% (inactive),-8.6% (inactive)
C=C(C)[C@@H]1CC[C@]2(CO)CC[C@]3(C)[C@H](CC[C@@H]4[C@@]5(C)CC[C@H](O)C(C)(C)[C@@H]5CC[C@]43C)[C@@H]12,15.6% (inactive),-4.3% (inactive),-18.1% (inactive),11.8% (inactive),-11.7% (inactive),29.1% (inactive)
O=C(Oc1ccccc1Cl)c1ccc(Cl)cc1Cl,2.2% (inactive),33.4% (inactive),24.9% (inactive),-49.4% (inactive),43.2% (inactive),48.3% (inactive)
CCCCn1cnc2c(=O)[nH]cnc21,3.2% (inactive),2.25% (inactive),-5.15% (inactive),-14.8% (inactive),8.95% (inactive),2.3% (inactive)
CSc1nsc(N)n1,-13.3% (inactive),2.5% (inactive),-4.2% (inactive),-26.9% (inactive),16.8% (inactive),20.7% (inactive)
Cc1cc2c(C(C)C)c(O)c(O)c(C=Nc3ccccc3[N+](=O)[O-])c2c(O)c1-c1c(C)cc2c(C(C)C)c(O)c(O)c(C=Nc3ccccc3[N+](=O)[O-])c2c1O,-13.9% (inactive),-19.6% (inactive),-19.6% (inactive),-21.8% (inactive),-17.4% (inactive),-2.3% (inactive)
O=Cc1c(O)c2ccccc2[nH]c1=O,-0.95% (inactive),1.35% (inactive),-1.55% (inactive),9.5% (inactive),4.2% (inactive),3.85% (inactive)
COc1ccc2c(c1)Nc1ccccc1S2,-23.9% (inactive),-23.5% (inactive),-26.6% (inactive),-1.6% (inactive),-14.6% (inactive),-16.2% (inactive)
NC(=O)N1CCOCC1,15.2% (inactive),-7.9% (inactive),-12.9% (inactive),-27.4% (inactive),-14.3% (inactive),17.9% (inactive)
Nc1ccc(F)cc1F,6% (inactive),-2.25% (inactive),-3.7% (inactive),-27.1% (inactive),18.1% (inactive),7.35% (inactive)
COCC(N)=O,31.2% (inactive),-17.9% (inactive),15.2% (inactive),-5.1% (inactive),5.2% (inactive),13.8% (inactive)
N#CCCN1C(=O)CCC1C(=O)O (stereo not drawn),7.75% (inactive),-11.2% (inactive),10.1% (inactive),-6.15% (inactive),-3.1% (inactive),13.3% (inactive)
CNc1ccccc1C(=O)N/N=C/C=C/c1ccccc1,31.6% (inactive),0.35% (inactive),31.1% (inactive),2.65% (inactive),5.3% (inactive),14.5% (inactive)
CCCCN(C(=O)CC)c1ccccc1,23.7% (inactive),-29.8% (inactive),9.5% (inactive),-22.4% (inactive),-12.9% (inactive),-62.5% (inactive)
NC(=O)NCCO,-17.5% (inactive),4.1% (inactive),13.8% (inactive),-18.6% (inactive),-6.05% (inactive),13.3% (inactive)
COc1ccc(Nc2cc(Cl)ccc2C(=O)O)cn1,4.25% (inactive),0.6% (inactive),-6.95% (inactive),17.9% (inactive),5.3% (inactive),-4.55% (inactive)

Structure (SMILES),growth inhibition [1],growth inhibition [2],growth inhibition [3],growth inhibition [4],growth inhibition [5],growth inhibition [6]
CCN(CC)c1ccc2nc3ccc(N=Nc4ccc(N(C)C)cc4)cc3[n+](-c3ccccc3)c2c1,42.5% (inactive),52.5% (inactive),57.7% (inactive),54.9% (inactive),,38.9% (inactive)
O=C(O)c1c[nH]c2ccccc2c1=O,4.95% (inactive),-8.15% (inactive),5.7% (inactive),-21.5% (inactive),,1.65% (inactive)
COC(=O)c1ccccc1C(=O)c1c(C)cc(C)cc1C,13.8% (inactive),28.2% (inactive),34.1% (inactive),-64% (inactive),,50.3% (inactive)
COC(C(=O)C(O)C(C)O)C1Cc2cc3cc(OC4CC(OC5CC(O)C(O)C(C)O5)C(O)C(C)O4)c(C)c(O)c3c(O)c2C(=O)C1OC1CC(OC2CC(O)C(OC3CC(C)(O)C(O)C(C)O3)C(C)O2)C(O)C(C)O1 (stereo not drawn),-6.6% (inactive),-23.4% (inactive),-12.5% (inactive),6.95% (inactive),-11.2% (inactive),11.8% (inactive)
O=c1nc(Nc2cccc(Cl)c2)oc2cc(Cl)oc(=O)c12,32.5% (inactive),26% (inactive),51.8% (inactive),19.6% (inactive),,42.6% (inactive)
CCCCNC(=O)c1ccc(OCC)cc1,12.2% (inactive),20.4% (inactive),33.3% (inactive),-16.4% (inactive),,-0.1% (inactive)
Nc1ccc2c(c1)Cc1cc(N)c(N)cc1-2,10.8% (inactive),-7.75% (inactive),10.9% (inactive),-18.7% (inactive),-3.8% (inactive),5.8% (inactive)
CC(=O)OC/C(C)=C\CC(C)COC(C)=O (stereo not drawn),-9.25% (inactive),3.35% (inactive),14.4% (inactive),2.4% (inactive),,-0.75% (inactive)
Oc1cc2ccccc2c(-c2c(O)c(O)cc3ccccc23)c1O,89.5% (active),85% (active),83.7% (active),83.6% (active),,91.7% (active)
O=C(Nc1cccc(Cl)c1)c1ccc(Cl)cc1Cl,1.95% (inactive),5.85% (inactive),2.2% (inactive),-48.5% (inactive),,0.1% (inactive)
O=[N+]([O-])c1ccc(-c2nc(N(CCO)CCO)c3ccccc3n2)o1,41.8% (inactive),69.8% (inactive),88.8% (active),72.5% (active),25.1% (inactive),66.8% (inactive)
CC(C)c1ncc([N+](=O)[O-])n1C,-13.2% (inactive),2.9% (inactive),-16.6% (inactive),-30.1% (inactive),,8.75% (inactive)
OCC1OC(n2ccc3c2ncn2ncnc32)C(O)C1O (stereo not drawn),-20.7% (inactive),3.45% (inactive),-10.4% (inactive),-15.3% (inactive),,-47.8% (inactive)
O=S1(=O)c2ccccc2Oc2ccccc21,-26.2% (inactive),-19.4% (inactive),-23.7% (inactive),16.6% (inactive),3.4% (inactive),-14.6% (inactive)
Cc1ccc(S(=O)(=O)NC(=O)NCCSSCCNC(=O)NS(=O)(=O)c2ccc(C)cc2)cc1,10.6% (inactive),-7.35% (inactive),12.6% (inactive),-1% (inactive),18.6% (inactive),7.95% (inactive)
C=CC1=NC(C)(C)CC(C)O1 (stereo not drawn),8% (inactive),-15.2% (inactive),9.75% (inactive),25.4% (inactive),11.5% (inactive),9.75% (inactive)
CC1(C)OC(=O)CC1=O,4.6% (inactive),-2.45% (inactive),0.55% (inactive),3.65% (inactive),,-3.2% (inactive)
